Results published in PubChem BioAssay (Tox21).
Inconclusive results are not listed. Activity calls are given as the source filed them. Unless noted, calls follow the shape of the dose curve; as a rule, active = well fitted curve in the direction sought with a large enough effect in the repeat runs; inconclusive = weak or mixed curves; inactive = no such curve, though single readings can be large; an effect the other way counts as inactive or inconclusive.

Experiments:
[1] = qHTS assay to identify small molecule antagonists of the retinoid acid receptor (RAR) signaling pathway - cell viability counter screen (AID 1159551); also: nearly all actives have a fitted effect of over 35% in size
How it was run: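 In this counter screen, the RARE-luciferase line C3RL4 was exposed for 6 h at 37 C and 5% CO2 to compounds with retinol at 1 uM final. Cellular ATP, read by luminescence, served as the viability measure.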

[2] = qHTS assay to identify small molecule antagonists of the retinoic acid receptor (RAR) signaling pathway (AID 1159552; also: nearly all actives have a fitted effect of over 50% in size)
How it was run: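 RARE-luc C3RL4 cells; cpds + 1 uM (final) retinol, 6 hr, 37 C/5% CO2; luciferase reagent, 30 min RT, luminescence readout. Inhibitors of retinol-driven signal scored.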

[3] = qHTS assay to identify small molecule antagonists of the estrogen related receptor (ERR) signaling pathway from Tox21 library - cell viability counter screen (AID 1224834); also: nearly all actives have a fitted effect of over 30% in size
How it was run: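 Counter screen run in ERR cells (2,000 cells/well): cells pre-incubated 6 h, then treated with compounds for 17.5 h at 37 C. Fluorescence was read 30 min after CellTiter-Fluor addition.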

[4] = qHTS assay to identify small molecule agonists of the constitutive androstane receptor (CAR) signaling pathway - cell viability counter screen (AID 1224836); also: nearly all actives have a fitted effect of over 45% in size
How it was run: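 HepG2 cells stably carrying hCAR and a CYP2B6-2.2kb reporter were plated 4 h, then given compounds at 15 concentrations plus PK11195 (final 0.75 uM). After 23 h at 37 C, viability was read by CellTiter-Fluor fluorescence.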

[5] = qHTS assay to identify small molecule antagonists of the constitutive androstane receptor (CAR) signaling pathway - cell viability counter screen (AID 1224837); also: nearly all actives have a fitted effect of over 45% in size
How it was run: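 CITCO at 50 nM final was added alongside compounds (15 concentrations) to double-stable hCAR/CYP2B6-2.2kb HepG2 cells. Following 23 hr at 37 C, cell viability was quantified by CellTiter-Fluor fluorescence intensity.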

[6] = qHTS assay to identify small molecule antagonists of the estrogen related receptor signaling pathway with the pleiotropic PPARgamma coactivator (PGC) from Tox21 10K library - cell viability counter screen (AID 1224840; active = well fitted cell-killing curve with a large enough effect in the repeat runs, not every such curve was filed as active; also: nearly all actives have a fitted effect of over 40% in size)
How it was run: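 Readout: fluorescence intensity from CellTiter-Fluor after 30 min at 37 C/5% CO2. Preceded by 17.5 h treatment of PGC/ERR cells with DMSO-dissolved compounds, added 6 h post-seeding.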

[7] = qHTS assay to identify small molecule agonists of the hypoxia (HIF-1) signaling pathway - cell viability counter screen (AID 1224844; calls by dose curve; also: nearly all actives have a fitted effect of over 50% in size)
How it was run: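 In this counter screen, HRE-bla ME-180 cell viability after 17 hrs of compound exposure at 37C was read by CellTiter-Glo luminescence, multiplexed with the beta-lactamase reporter measurement.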

[8] = qHTS assay to identify small molecule agonists of the retinoic acid receptor (RAR) signaling pathway (AID 1159553); settings: C3RL4 RARE luciferase reporter, agonist, 6 h; activation: at 73.3 µM (top of the series) unless noted
How it was run: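 In this cell-based screen, 1,000 C3RL4 cells per well were cultured overnight, dosed with test chemicals in DMSO for 6 hr, and assessed for RARE luciferase luminescence.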

[9] = molecular target: Luciferin 4-monooxygenase (Photinus pyralis) (UniProt P08659); test: qHTS assay to identify small molecule inhibitors of firefly luciferase (AID 1224835); also: nearly all actives have a fitted effect of over 25% in size
Luciferin 4-monooxygenase (Photinus pyralis), sequence (P08659 whole entry, looked up): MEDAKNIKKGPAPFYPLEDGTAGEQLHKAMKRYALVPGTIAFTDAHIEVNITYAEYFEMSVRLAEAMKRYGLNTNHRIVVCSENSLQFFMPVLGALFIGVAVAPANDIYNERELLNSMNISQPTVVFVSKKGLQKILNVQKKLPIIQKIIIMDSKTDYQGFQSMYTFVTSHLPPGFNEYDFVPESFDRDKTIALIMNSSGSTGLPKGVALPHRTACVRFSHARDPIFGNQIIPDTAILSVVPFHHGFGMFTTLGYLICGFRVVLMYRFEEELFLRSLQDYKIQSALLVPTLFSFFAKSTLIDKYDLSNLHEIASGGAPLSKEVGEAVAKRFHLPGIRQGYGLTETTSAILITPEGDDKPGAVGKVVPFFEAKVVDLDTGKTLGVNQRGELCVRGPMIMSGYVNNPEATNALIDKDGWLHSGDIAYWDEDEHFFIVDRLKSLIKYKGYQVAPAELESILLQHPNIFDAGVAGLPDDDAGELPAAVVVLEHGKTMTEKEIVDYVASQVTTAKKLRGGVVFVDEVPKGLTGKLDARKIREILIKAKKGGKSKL
How it was run: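 Biochemical qHTS: compounds run as interplate titrations against purified firefly enzyme, with D-luciferin and ATP each at its KM concentration. Light output recorded by CCD imaging.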

[10] = molecular target: Nuclear receptor subfamily 1 group I member 3 (Homo sapiens) (UniProt Q14994); test: qHTS assay to identify small molecule antagonists of the constitutive androstane receptor (CAR) signaling pathway (AID 1224838); also: nearly all actives have a fitted effect of over 40% in size
Nuclear receptor subfamily 1 group I member 3 (Homo sapiens), sequence (Q14994 whole entry, looked up): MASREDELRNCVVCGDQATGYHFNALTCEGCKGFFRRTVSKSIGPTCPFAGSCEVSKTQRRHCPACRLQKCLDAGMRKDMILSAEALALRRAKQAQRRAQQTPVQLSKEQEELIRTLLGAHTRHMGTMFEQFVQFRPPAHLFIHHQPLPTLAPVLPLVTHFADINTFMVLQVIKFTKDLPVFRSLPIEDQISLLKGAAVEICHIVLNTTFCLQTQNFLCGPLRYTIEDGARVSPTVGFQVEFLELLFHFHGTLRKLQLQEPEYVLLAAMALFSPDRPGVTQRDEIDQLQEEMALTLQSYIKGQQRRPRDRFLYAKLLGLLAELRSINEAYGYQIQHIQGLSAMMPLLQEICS
How it was run: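 Inhibition of CITCO-driven (50 nM final) CYP2B6 reporter expression is measured in HepG2 cells stably carrying hCAR. Fifteen compound concentrations are applied for 24 h at 37 C, followed by luciferase luminescence.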

[11] = molecular target: Nuclear receptor subfamily 1 group I member 3 (Homo sapiens) (UniProt Q14994); test: qHTS assay to identify small molecule agonists of the constitutive androstane receptor (CAR) signaling pathway (AID 1224839); also: nearly all actives have a fitted effect of over 15% in size
How it was run: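 HepG2 cells stably expressing hCAR and a CYP2B6-2.2kb luciferase reporter were treated with compounds at 15 concentrations plus 0.75 uM PK11195 (final) for 24 h at 37 C; luminescence was read after ONE-Glo addition.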

[12] = molecular target: Thyrotropin receptor (Homo sapiens) (UniProt P16473); test: qHTS assay to identify small molecule agonists of the thyroid stimulating hormone receptor (TSHR) signaling pathway (AID 1224843; calls by dose curve; also: nearly all actives have a fitted effect of over 45% in size)
Thyrotropin receptor (Homo sapiens), sequence (P16473 whole entry, looked up): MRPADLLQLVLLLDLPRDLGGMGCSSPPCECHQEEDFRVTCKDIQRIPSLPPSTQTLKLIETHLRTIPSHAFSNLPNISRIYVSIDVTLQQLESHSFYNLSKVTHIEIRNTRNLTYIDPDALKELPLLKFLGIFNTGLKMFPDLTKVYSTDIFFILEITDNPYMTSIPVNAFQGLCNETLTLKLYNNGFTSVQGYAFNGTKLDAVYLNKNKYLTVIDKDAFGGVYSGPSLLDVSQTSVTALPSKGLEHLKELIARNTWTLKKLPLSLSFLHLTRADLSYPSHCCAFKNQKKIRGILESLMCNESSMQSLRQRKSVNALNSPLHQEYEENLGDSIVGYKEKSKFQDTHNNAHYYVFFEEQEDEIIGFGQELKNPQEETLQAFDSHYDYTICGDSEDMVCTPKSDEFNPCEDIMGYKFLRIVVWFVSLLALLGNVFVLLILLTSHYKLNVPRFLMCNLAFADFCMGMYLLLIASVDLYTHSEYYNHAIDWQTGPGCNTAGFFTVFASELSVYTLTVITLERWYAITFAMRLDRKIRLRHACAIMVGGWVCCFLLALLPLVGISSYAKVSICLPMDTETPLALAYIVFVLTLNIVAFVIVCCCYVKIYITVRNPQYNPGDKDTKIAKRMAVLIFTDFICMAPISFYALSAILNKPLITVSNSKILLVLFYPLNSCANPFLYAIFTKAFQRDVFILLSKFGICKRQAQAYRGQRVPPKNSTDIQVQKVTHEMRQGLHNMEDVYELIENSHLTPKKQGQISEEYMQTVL
How it was run: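 Agonist-mode screen: TSHR HEK293 cells received test chemicals for half an hour at room temperature, then HTRF cAMP detection reagents for one hour prior to fluorescence measurement. Each chemical ran as a 15-concentration series, triplicated.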

[13] = qHTS assay to identify small molecule antagonists of the estrogen related receptor signaling pathway with the pleiotropic PPARgamma coactivator (PGC) from Tox21 10K library (AID 1224841; call rule not given here; also: actives are mostly falling curves and most rising ones were filed inactive; nearly all actives have a fitted effect of over 50% in size)
How it was run: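 One-Glo luminescence, measured after half an hour at room temperature, quantified reporter output of PGC/ERR cells. These had been plated at 2,000 per well, incubated 6 h, dosed with compounds in DMSO, then kept 18 h at 37 C.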

[14] = qHTS assay to identify small molecule agonists of the estrogen related receptor signaling pathway with the pleiotropic PPARgamma coactivator (PGC) from Tox21 10K library (AID 1224842); also: nearly all actives have a fitted effect of over 15% in size
How it was run: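 PGC/ERR reporter cell line, 2,000 cells per well, incubated 6 h at 37 C before 23 nL compound in DMSO was added. After 18 h at 37 C, One-Glo luminescence read following 30 min at room temperature.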

Measured: Potency

CCOC(=O)CC(=O)OCC
inactive: [1] | [2] | [3] | [4] | [5] | [6] | [7]

CCCCCNCCCCC
not listed: [1] | [13] | [14]
inactive: all other assays above

CC(=O)CC(=O)N(C)C
inactive: [1] | [3] | [9] | [4] | [5] | [6] | [7]

O=[N+]([O-])c1cc(C(F)(F)F)ccc1Cl
not listed: [2] | [8]
inactive: all other assays above

C[n+]1ccn(CCO)c1
not listed: [8] | [9] | [10] | [11] | [12]
inactive: all other assays above

CC(C=O)Cc1ccc(C(C)(C)C)cc1 (stereo not given)
not listed: [8] | [9]
inactive: all other assays above

Cc1nnc(NS(=O)(=O)c2ccc(N)cc2)s1
inactive: [1] | [3] | [4] | [5] | [6] | [12] | [7]

Oc1ccc(Cc2ccccc2O)cc1
not listed: [8] | [11] | [13] | [14]
inactive: all other assays above

CCCCCCCC(=O)O
not listed: [2] | [8] | [12] | [13] | [14]
inactive: all other assays above

CCc1cccc(CC)c1N
not listed: [2] | [8] | [9] | [13] | [14]
inactive: all other assays above

COc1c2ccoc2cc2oc(=O)ccc12
inactive: [1] | [2] | [3] | [4] | [5] | [10] | [6] | [7]

CCCN(CCC)C(=O)SCC
not listed: [2] | [8] | [12] | [13] | [14]
inactive: all other assays above

Cc1ccc(Cl)cc1
not listed: [2] | [8] | [13] | [14]
inactive: all other assays above
